Screening results: PubChem BioAssay, National Center for Advancing Translational Sciences (NCATS)
An excerpt weighted towards active compounds, which were near 4.7% of everything screened.
TRHR ag: agonists of human TRH receptor; P34981; TRHR cells, calcium flux fluo-8, FDSS agonist mode; activation, % at 2 µM; 360,000 tested, 0.18% active; AID 493084
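In this calcium-flux screen, cells bearing human TRHR are dye-loaded with fluo-8, baselined for 10 cycles, then exposed to library compounds; positive kinetic calcium responses during the agonist phase mark hits, with TRH as control.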
D1 antagonist: antagonists of human D1 dopamine receptor. activity change, negative = inhibition, % at 10 µM. 360,000 tested, 3.2% active. HEK293 TREx D1 cells, calcium flux, dopamine EC80; stronger effect = lower value. AID 504652; in the data active = activity change below about -30%
Target sequence (P21728 whole entry, looked up): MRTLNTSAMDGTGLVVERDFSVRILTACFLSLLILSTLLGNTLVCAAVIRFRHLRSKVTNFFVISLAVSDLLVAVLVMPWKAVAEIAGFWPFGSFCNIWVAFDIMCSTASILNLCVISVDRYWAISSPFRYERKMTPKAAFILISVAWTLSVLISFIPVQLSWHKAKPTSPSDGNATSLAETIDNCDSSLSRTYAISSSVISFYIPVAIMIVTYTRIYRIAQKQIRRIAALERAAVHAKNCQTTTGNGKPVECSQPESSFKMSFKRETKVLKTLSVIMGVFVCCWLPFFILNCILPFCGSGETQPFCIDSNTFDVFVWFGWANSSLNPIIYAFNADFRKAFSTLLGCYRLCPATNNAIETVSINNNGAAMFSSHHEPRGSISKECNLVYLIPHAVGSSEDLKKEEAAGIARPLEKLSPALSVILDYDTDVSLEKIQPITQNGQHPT
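Kinetic fluorescence of a calcium dye serves as the read-out. D1-expressing Hek293 Trex cells, induced overnight at 30 C, are exposed to compound for 180 s before an EC80 dopamine addition, then read 180 s further.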
TRHR enhancer: allosteric enhancers of human TRH receptor | 360,000 tested, 0.66% active | enhancement, % at 2 µM | TRHR cells, fluo-8 calcium fluorescence, EC20 TRH enhancement | P34981; in the data active = enhancement above about 30%
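Enhancer read-out: after compound pinning and an initial kinetic agonist-mode read, an EC20 of TRH (10 nM final) was injected and fluo-8 calcium signal (Ex 480/Em 530) followed at 1 s/cycle for 100 cycles in TRHR-expressing cells.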
D1 potentiator: potentiators of human D1 dopamine receptor; HEK293 TREx D1 cells, calcium flux, dopamine EC20 potentiation; potentiation, % at 10 µM; 360,000 tested, 0.036% active; in the data active = potentiation above about 30%
D1 ag: activates the human D1 dopamine receptor | HEK293 T-REx D1 cells, calcium flux, agonist mode | activation, % at 2 µM | 360,000 tested, 1% active | AID 504660
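Agonism was scored from calcium flux recorded over 180 s (1 read/s) after pintool compound addition, following a 10-cycle baseline. Cells were inducible force-coupled HEK293 TREx D1, plated overnight at 30 C and loaded with no-wash calcium dye.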
Large screens that a line does not name were inactive; ! = a repeat was not active. Cut-off read from the data, not from the text of the source, unless noted: active = activation above about 30%; inactive = the rest.

COC(=O)Cn1c(O)c(N=NC(=O)c2ccc3c(c2)OCO3)c2ccccc21	D1 antagonist -34.9
CCc1ccc(OCC(=O)NCC(c2ccc(OC)cc2)N2CCOCC2)cc1 (configuration not stated)	none
CCCCCCOc1ccc(/C(C)=N/NC2=NCCN2)cc1	D1 ag 39.1
CCCOc1ccc(C(=O)Nc2sc3c(c2C(=O)OCC)CCCCC3)cc1	D1 antagonist -31
O=C(COc1ccccc1-c1nc(-c2ccccc2)no1)Nc1ccccc1[N+](=O)[O-]	TRHR enhancer 41
Cc1cccc(C)c1NC(=O)CNC(=O)c1ccncc1	none
CCOC(=O)c1c(-c2ccccc2)csc1NC(=O)c1cc(-c2ccc(Cl)cc2)on1	none
CCOc1ccc(CNC(=O)C2CCCN(S(=O)(=O)c3ccc4c(c3)CCCC(=O)N4)C2)cc1 (configuration not stated)	none
CCN1CCN(S(=O)(=O)c2ccc(OC)c(NC(=O)c3ccccc3)c2)CC1	D1 antagonist -48.1
COc1cc2cc(Oc3ccc4ccc(=O)oc4c3)c(=O)oc2cc1OC(=O)/C=C/c1ccccc1	D1 antagonist -62.3
CCc1ccccc1NC(=O)CSc1nc2ncccc2o1	none
COc1nnc(-c2ccc(N3CCOCC3)c(NC(=O)c3ccccc3)c2)c2ccccc12	none
COc1ccccc1Nc1c2c(nc3ccccc13)CCC2	D1 antagonist -38
CCc1ccc(OCC(=O)NCCN(C)C)c(Br)c1	D1 antagonist -34
O=C1C2CCCN2C(=O)N1CCCN1CCN(c2ccc([N+](=O)[O-])cc2)CC1 (configuration not stated)	none
CCNC(=S)N1CCN(c2nc(-c3cccc(OC)c3)cs2)CC1	D1 antagonist -30
COc1ccc(Nc2cc(C(=O)NCCCN3CCN(c4ccccc4F)CC3)c3ccccc3n2)c(OC)c1	D1 antagonist -42
O=C(/C=C/c1cccc2ccccc12)c1ccncc1	none
O=C(Nc1ccc(Cl)cc1)N1CCC(c2ccccc2)C1 (configuration not stated)	D1 antagonist -33!
O=C(NCc1ccncc1)c1ccc(Br)o1	none
c1ccc(CN2CCC(Nc3nc(-c4ccccc4)nc4ccccc34)CC2)cc1	none
Cc1ccccc1CS(=O)(=O)c1ncc(Cl)c(C(=O)Nc2nnc(C(C)C)s2)n1	none
CN(Cc1ccccc1)S(=O)(=O)c1ccc(Cl)nc1	none
Cc1cccc(N2C(=O)c3cccc4c(N(C)CCO)ccc(c34)C2=O)c1	D1 ag 200
O=C(Nc1ccc(F)c(F)c1)NC1CCCCC1	D1 antagonist -32
CCOC(=O)c1cccc(NC(=O)C2CCN(S(=O)(=O)c3cn(C)cn3)CC2)c1	none
CCOC(=O)C(Cc1ccccc1)C(=O)Nc1cccc(C)c1 (configuration not stated)	TRHR enhancer 31
COc1cc2c(cc1OC)C(COc1cccc(C(F)(F)F)c1)NCC2 (configuration not stated)	D1 ag 31.7
Cc1ccc(NC(=O)Cn2c(=O)n(Cc3ccco3)c(=O)c3oc4ccccc4c32)cc1C	none
COc1cccc(-c2c(C(=O)N/N=C/c3ccncc3)nnn2-c2nonc2N)c1	none
N#Cc1ccsc1NC(=O)c1ccc(Cl)c([N+](=O)[O-])c1	D1 antagonist -38, D1 ag 39
CCc1ccc(NC(=O)c2ccc(F)c(S(=O)(=O)NCCc3ccc(OC)c(OC)c3)c2)cc1	none
O=C(Nc1ccccc1)N(CCCN1CCOCC1)Cc1ccccc1F	none
COc1ccc(CCNC(=O)c2cc(-c3ccc(C)cc3)nc3n[nH]c(-c4ccccc4)c23)cc1OC	TRHR enhancer 48
O=C(NCCOCCn1c(=O)oc2ccccc21)Nc1ccc(Cl)cc1	none
COc1cc(CN2CCC(CO)(Cc3cccc(C(F)(F)F)c3)CC2)ccc1F	D1 ag 52
O=C(NC1CCCN(Cc2ccc(Cl)cc2)C1)C1CCC1 (configuration not stated)	TRHR enhancer 31
CCc1ccc(O)c(CNCCNCc2cc(CC)ccc2O)c1	D1 ag 30.6
O=C(NCc1ccccc1Cl)c1ccc(-n2cnc3cccnc32)cc1	none
CCOc1cc(/C=N/NC(=O)c2ccncc2)ccc1OC(=O)c1ccccc1	D1 antagonist -39.5
Nc1nc(SCC(=O)N2CCCC2)[nH]c(=O)c1-c1ccccc1	none
N#Cc1ccc(-c2ccco2)nc1SCc1ccccc1	D1 antagonist -92.8
COc1ccccc1CNC(=O)C1CCN(S(=O)(=O)c2ccc3c(c2)CCCN3C(C)=O)CC1	none
CCCc1nn2c(=O)cc(COc3ccc(/C=C(\C#N)C(=O)Nc4ccccc4)cc3)nc2s1	none
COC(=O)c1cccc(NC(=S)Nc2ccc(Cl)c(Cl)c2)c1	D1 antagonist -31
COc1cc(C2NC(=O)NC(c3ccccc3)=C2C(C)=O)cc(Cl)c1OCC(=O)O (configuration not stated)	TRHR enhancer 32.7
CCOc1ccc(S(=O)(=O)Nc2cccc(N(C)S(C)(=O)=O)c2)cc1	D1 antagonist -39
Cc1ccc(C)c(NC(=O)c2ccc(CN3CC(=O)N4CCCCC4C3=O)cc2)c1 (configuration not stated)	none
CCOC(=O)c1c(NC(=O)C2COc3ccccc3O2)sc2c1CCN(Cc1ccccc1)C2 (configuration not stated)	none
O=C(Nc1ccc2ccccc2c1)c1ccc(Cl)cc1Cl	none
Cn1nc(C(F)(F)F)c(-c2cccc(C(F)(F)F)c2)c1NC(=O)Nc1ccc(F)cc1	D1 antagonist -30.7
COc1ccc(NC(=O)CCN2CCN(c3ccccc3F)CC2)c(OC)c1	D1 antagonist -36
COc1ccc(-n2c(O)c(/C=N/Nc3nc(C)cc(C)n3)c3ccccc3c2=O)cc1OC	none
O=C(c1ccco1)N1N=C(C2CCCCC2)CC1(O)C(F)(F)F (configuration not stated)	D1 antagonist -38
FC(F)(F)c1cccc(NC(=S)NCc2ccc(Cl)cc2)c1	D1 antagonist -51
CCOC(=O)N1CCC(NC(=O)CS(=O)Cc2nc(-c3ccc(C)cc3)oc2C)CC1 (configuration not stated)	D1 antagonist -34.9
C#CCOCCOCCOCCNc1nc(N2CCN(C(=O)CCCCCCCCCCNC(=O)[C@@H](CCSC)n3cc(CCO)nn3)CC2)nc(N2CCN(C(=O)CCCCCCCCCCNC(=O)[C@H](CO)n3cc(CCCCCN)nn3)CC2)n1	D1 antagonist -39
COc1ccc(CNC(=O)c2ccc(CNS(=O)(=O)c3ccc(F)cc3)cc2)cc1	none
Nc1ccc(-c2cc(-c3ccc(N)cc3)nc(-c3ccccc3)n2)cc1	none
